Data from PubChem BioAssay (NCI).
About 83,000 compounds went through this panel and 20% of them were active in at least one assay; those are over-represented in the sample as a whole.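 Treatment: one concentration, 48 hours, 96-well format. Scoring: percent growth, with anything below 10 considered active.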 Values without a mark were called inactive. Calls of active or inactive are those of the source.

tested on: MDA-MB-468 breast; test: NCI-60 one-dose screen, 48 h (100 = growth as untreated, 0 = no growth, -100 = all killed); settings: 10 µM unless noted

For CN(C)c1ncc(-c2ccc(C(F)(F)F)cc2)c(NC2CCCCCC2)n1, which growth is on record?
The growth was 29.5%.

Which growth does the source give for Cc1cc(=O)n2nnc3cc(C(F)(F)F)ccc3n12 here?
The growth was 122%.

How did the growth turn out when CC(=O)c1ccc(NC(=O)CSc2nnc(-c3cc(-c4ccc(Cl)cc4)nc4ccccc34)o2)cc1 was run?
Its growth is 115%.

How did the growth turn out when N=C(N)c1ccc(-c2ccc(-c3cccs3)o2)cc1 was run?
The growth was -40.5% (active).

CCN1C(=O)N(CC)C2C1NC(=S)N2/N=C/C=C/c1ccccc1OC (stereo not given) was tested. Which growth did it give?
Its growth is -0.348% (active).

How did the growth turn out when COc1ccc2c(c1)C(c1c[nH]c3ccccc13)(c1c[nH]c3ccccc13)CCO2 was run?
The growth was 35%.

O=C(c1ccccc1)N1N=C(c2ccc(-n3ccc(C(F)(F)F)n3)c(F)c2)CC1c1ccc[nH]1 (stereo not given) was tested. Which growth did it give?
The growth was 108%.

How did the growth turn out when C[C@H](CCC(=O)O)[C@H]1CC[C@H]2[C@@H]3CC[C@@H]4/C(=C\c5ccco5)C(=O)/C(=C\c5ccco5)C[C@]4(C)[C@H]3CC[C@]12C was run?
The growth was 41.1%.

For COc1ccc(/C=C/C=C\C(=O)c2ccc(-n3ccnc3)cc2)cc1, which growth is on record?
Its growth is 92.4%.

O=S(=O)(O)c1cccc(Nc2ccc3ccccc3c2)c1 was tested. Which growth did it give?
Its growth is 105%.

How did the growth turn out when COc1cc(NCC(O)CN(CC(C)C)C2CCCC2)c2ncccc2c1 (stereo not given) was run?
Its growth is -13.4% (active).

For NC(=O)NCC1CCCCC1, which growth is on record?
Its growth is 98%.

CC(=O)Oc1ccccc1C(=O)N=C1[Se]CCN1C(=O)c1ccccc1OC(C)=O was tested. Which growth did it give?
The growth was -25.6% (active).

With CC(=O)Nc1ccc(/C=N/N2CCCCCC2)cc1 as the compound, how does the growth read?
Its growth is 98.6%.

Which growth does the source give for O=c1c2cccc3c(Nc4ccccn4)ccc(c32)c2nc3ccccc3n12 here?
The growth was -22.4% (active).

COc1cc(C(=O)O/N=C(\N)Cc2cccc3ccccc23)cc(OC)c1OC was tested. Which growth did it give?
The growth was -72.1% (active).

For CN(C)c1ncc(C#Cc2c(F)cccc2F)c2ccccc12, which growth is on record?
The growth was -7.26% (active).

CNCc1cccc2c1OCCOCCN(C)C(=O)CN(C)S(=O)(=O)c1ccc(cc1)-c1cnc(N)c(n1)C(=O)N2 was tested. Which growth did it give?
Its growth is -49.3% (active).

For Nc1c(C(=O)Nc2cccc3ncccc23)sc2nc3c(cc12)CN(Cc1ccccc1)CC3, which growth is on record?
The growth was 31.4%.

Nc1c(C(=O)Nc2ccccc2C(F)(F)F)sc2nc3c(cc12)CCC3 was tested. Which growth did it give?
Its growth is 104%.

For Cn1cc(-c2cc(N)n3nc(-c4cn(C)c5ccc(Br)cc45)cc3n2)c2cc(Br)ccc21, which growth is on record?
Its growth is 97.9%.

With O=C(Nc1ccc(-n2cc(-c3ccncc3)c(-c3ccc(Cl)c(O)c3)n2)cc1)c1ccc(Cl)c(C(F)(F)F)c1 as the compound, how does the growth read?
Its growth is -12% (active).

Which growth does the source give for O=c1nc(NO)[nH]c(=O)n1Cc1ccccc1 here?
The growth was 107%.

Which growth does the source give for O=C(CSc1nnc(-c2cc(-c3ccccc3)nc3ccccc23)n1-c1ccccc1)Nc1ccc(C(=O)/C=C/c2ccc(Cl)cc2)cc1 here?
Its growth is 88.9%.

With NC(CCc1nc2ccccc2c(=O)[nH]1)C(=O)O (stereo not given) as the compound, how does the growth read?
The growth was 105%.

For CCc1onc(-c2ccc(OC)cc2)c1-c1ccccc1OCCN(CC)CC, which growth is on record?
Its growth is 80%.

With CCC(=O)Oc1ccc(/C(=C(/C)Cc2cccc(OC)c2)c2ccc(OCCN(C)C)cc2)cc1 as the compound, how does the growth read?
Its growth is 76.1%.

How did the growth turn out when CC(C)n1c2ccc(Br)cc2c2c3c(c4c5ccccc5ccc4c21)C(=O)NC3=O was run?
Its growth is 93.5%.

CCN1CCN(c2nc(NNC(=O)c3ccc(OC)cc3)nc(N3CCN(C(c4ccccc4)c4ccccc4)CC3)n2)CC1 was tested. Which growth did it give?
The growth was 10.7%.

With CCCCN(CCCC)CCC(C)(O)c1cc2ccccc2c2ccccc12 (stereo not given) as the compound, how does the growth read?
Its growth is 107%.

O=C(CN1N=C(c2ccc(F)cc2)CCC1=O)Nc1nc2ccccc2s1 was tested. Which growth did it give?
The growth was 97.7%.

COc1cccc(-c2[nH]c(=S)ncc2C(=O)c2ccccc2)c1 was tested. Which growth did it give?
The growth was 59.4%.

How did the growth turn out when CCN(CC)CCCC(C)NCc1ccccc1 (stereo not given) was run?
The growth was 112%.

With COc1ccc(Oc2c(I)cc(CC(NC(C)=O)C(=O)O)cc2I)cc1 (stereo not given) as the compound, how does the growth read?
The growth was 75.8%.

With C=CCN=c1sc(-c2ccc3ccccc3c2)cn1NC(=O)c1cc2ccc1CCc1ccc(cc1)CC2 as the compound, how does the growth read?
The growth was 39.1%.

For Cc1cc(C(=O)c2ccccc2)c(C)c2c1[nH]c1ccc(Cl)cc12, which growth is on record?
The growth was -7.26% (active).

COc1ccc(-c2ccc3cc(C(=O)Nc4ccc(O)c(C(=O)/C=C/c5cc(OC)c(OC)c(OC)c5)c4)ccc3c2)cc1 was tested. Which growth did it give?
The growth was 82.2%.

For COc1ccc2cc(-c3cnc4nonc4n3)ccc2c1, which growth is on record?
The growth was -2.09% (active).

Which growth does the source give for OCc1cnccc1NC12CC3CC(CC(C3)C1)C2 here?
The growth was 99.2%.

COc1ccc(CN2CCCC(C(=O)c3ccc(C(F)(F)F)cc3)C2)c(O)c1 (stereo not given) was tested. Which growth did it give?
The growth was 12.9%.
